Hits are enriched below; roughly 32% of the tested compounds scored in any of these assays.
PostGolgi ctrl: growth inhibition of yeast control strain, primary screen, counter-screen for post-Golgi transport modulator project. inhibition, % at 10 µM. hit rate 5% among 98,000. efflux-deficient yeast background strain, growth absorbance A615, 16 h
CYP2C9 inh: blockers of cytochrome P450 2C9 activity – biochemical, luminescence, ADME assay, primary screen. P11712. CYP2C9 Supersomes, luciferin-H conversion. inhibition, % at 5 µM. hit rate 20% among 96,000. AID 777, 2007;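 active = blocking of liver enzyme CYP2C9 beyond about 50% at 5 µM, limit read from the data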
Target sequence (P11712 whole entry, looked up): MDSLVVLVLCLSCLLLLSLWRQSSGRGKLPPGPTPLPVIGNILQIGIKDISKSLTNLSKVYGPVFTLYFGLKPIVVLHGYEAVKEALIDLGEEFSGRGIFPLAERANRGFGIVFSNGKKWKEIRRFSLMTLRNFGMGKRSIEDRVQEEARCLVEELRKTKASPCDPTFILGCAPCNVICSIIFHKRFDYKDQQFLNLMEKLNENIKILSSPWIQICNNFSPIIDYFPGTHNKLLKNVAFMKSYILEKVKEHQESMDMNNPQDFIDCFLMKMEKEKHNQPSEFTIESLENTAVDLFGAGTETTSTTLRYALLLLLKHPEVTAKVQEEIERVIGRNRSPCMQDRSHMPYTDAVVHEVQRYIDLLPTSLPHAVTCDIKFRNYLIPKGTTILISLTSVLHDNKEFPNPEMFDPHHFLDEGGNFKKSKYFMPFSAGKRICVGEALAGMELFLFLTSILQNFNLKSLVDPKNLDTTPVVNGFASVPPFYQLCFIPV
CYP2C19 inhib: blockers of cytochrome P450 2C19 activity – biochemical, luminescence, ADME assay, primary screen. inhibition, % at 5 µM. P33261. CYP2C19 Supersomes, luciferin-H EGE luminescence, 30 min. hit rate 21% among 96,000;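 active = CYP2C19 inhibition above a set limit at 5 µM in the primary screen, cut at about 50% in these data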;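 note: plate controls were negative control wells for no effect and 2.5 mM tranylcypromine positive control for full effect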
PostGolgi yeast: phenotypic screen on post-Golgi transport, primary screen; inhibition, % at 10 µM; hit rate 0.9% among 98,000; post-Golgi transport phenotypic cell assay;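 note: yeast cells grown in 1536-well plates; yeast grown about 18 h at 30C before absorbance read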
CYP2C9 activ: human CYP2C9 activators, primary screen, biochemical, luminescence. recombinant CYP2C9, luciferin-H conversion; hits give high values; factor 1 = untreated enzyme, 0 = blocked. Cytochrome P450 2C9 (Homo sapiens), P11712. hit rate 1.4% among 96,000. activation factor at 5 µM;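 active = activation factor of 2 or more for CYP2C9 at a 5 µM dose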;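 note: 0 = sulfaphenazole-blocked wells and 1 = vehicle-only wells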
CYP2C19 act: human CYP2C19 activators, primary screen, biochemical, luminescence | 96,000 tested, under 10 active | recombinant CYP2C19, luciferin-H EGE luminescence; hits give high values; 0 = fully inhibited enzyme, 1 = untreated enzyme | Cytochrome P450 2C19 (Homo sapiens), P33261 | activation factor at 5 µM;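 active = activation factor of at least 2 at 5 µM in the primary screen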;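 note: 0 = wells with 2.5 mM tranylcypromine and 1 = vehicle-only wells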
Starred values were filed as active, the others as inactive; . = not tested or not shown. Cut-off read from the data, not from the text of the source, unless noted: active = inhibition above about 30%; inactive = the rest.

SMILES	PostGolgi ctrl	CYP2C9 inh	CYP2C19 inhib	PostGolgi yeast	CYP2C9 activ	CYP2C19 act
Cc1nc(SCC(=O)N2CCCc3ccccc32)c2oc3ccccc3c2n1	41*	-3	-5	-2	1	1.1
FC(F)(F)c1nnc2ccc(N3CCCC3)nn12	4	30	25	-9	0.7	0.8
Cc1ccc(Oc2ccc3c(c2)C(=O)N(c2ccc(S(=O)(=O)Nc4nccs4)cc2)C3=O)cc1	5	64*	22	6	0.4	0.8
CCN(CCCNC(=O)CCc1nc(-c2ccc(OC)cc2)no1)c1cccc(C)c1	29	87*	93*	-3	0.1	0.1
CCCC1(C(=O)OC)NC(c2ccco2)C2C(=O)N(c3ccc(C)cc3)C(=O)C21 (stereo not given)	4	17	12	11	0.8	0.9
Cc1cc(C(=O)CSc2ccc(Cl)cc2)cc(C)c1OC(=S)N(C)C	0	67*	44	-4	0.3	0.6
CCCn1nc([N+](=O)[O-])c(C(C#N)c2nc3ccccc3s2)c(Cl)c1=O (stereo not given)	55*	99*	5	100*	0	1
CCn1c(SCC(=O)NCc2ccccc2)nnc1-c1ccccc1O	4	52*	57*	-5	0.5	0.4
COc1ccc(/C=N/n2cc(-c3ccccc3)nc2N)cc1	14	-13	0	10	1.1	1
COc1ccc(S(=O)(=O)NCC(=O)N(CC(=O)NCC2CCCO2)c2c(C)cccc2C)cc1 (stereo not given)	10	68*	20	3	0.3	0.8
COc1ccc(Cc2nnc(SCC(=O)c3ccccc3)o2)cc1	27	79*	77*	8	0.2	0.2
O=S(=O)(NCC(c1cccnc1)N1CCN(Cc2ccccc2)CC1)c1ccccc1 (stereo not given)	11	.	.	8	.	.
O=C(CSc1nnc2c(Cl)cc(C(F)(F)F)cn12)Nc1ccc2c(c1)OCO2	10	32	30	14	0.7	0.7
COCCN(C(=O)CCCC(=O)Nc1ccccn1)C(C(=O)NC1CCCCC1)c1ccc(C)cc1 (stereo not given)	3	56*	64*	-3	0.4	0.4
CCOc1cccc(N2C(=O)CC(NCc3ccc(S(N)(=O)=O)cc3)C2=O)c1 (stereo not given)	-2	-9	-12	-7	1.1	1.1
COc1ccc(Cn2nnnc2C(c2cc3ccc(OC)cc3[nH]c2=O)N2CCCCCC2)cc1 (stereo not given)	4	1	11	26	1	0.9
CCC(=O)OCCCCCCOc1ccc(C(=O)O)cc1	8	-12	63*	-37	1.1	0.4
O=C(Nc1ccc(Cl)cc1)NC1CCCCC1	-6	1	-1	3	1	1
O=C(Nc1cccc(C(F)(F)F)c1)c1ccco1	6	-33	3	-2	1.3	1
COc1cccc(-n2c(SC)nnc2-c2cnccn2)c1	-2	.	.	-1	.	.
Cc1cccc(Cn2cc(SCC(=O)Nc3nccs3)c3ccccc32)c1	0	60*	-14	-1	0.4	1.1
O=C(OCc1nnc(-c2ccccc2)o1)c1cc(=O)c2ccccc2o1	3	-5	0	6	1.1	1
O=C(O)CCC(=O)NC1CCCCC1	8	21	-8	0	0.8	1.1
Cn1ccnc1C(O)c1cc(C(C)(C)C)c(O)c(C(C)(C)C)c1 (stereo not given)	7	76*	24	-1	0.2	0.8
Cc1cccc(NC(=O)CCc2ccc(S(=O)(=O)NC3CCCCC3)cc2)c1	-2	60*	15	4	0.4	0.8
SMILES	PostGolgi ctrl	CYP2C9 inh	CYP2C19 inhib	PostGolgi yeast	CYP2C9 activ	CYP2C19 act
CC(=O)Nc1nonc1-c1nc2ccccc2n1Cc1ccccc1	10	3	-13	0	1	1.1
Cn1c(=O)c2c(nc(CN3CCN(C(=O)c4ccco4)CC3)n2Cc2ccccc2F)n(C)c1=O	23	8	2	24	0.9	1
COC(=O)c1cc(S(=O)(=O)N2CCOCC2)c(N2CCOCC2)cc1N1CCOCC1	0	76*	41	0	0.2	0.6
CCN1CCCC1CN=Cc1c(O)n(-c2ccccc2)c(=O)c2ccccc12 (stereo not given)	5	3	2	1	1	1
O=C(CN1CCN(Cc2ccccc2Cl)C1=O)NC1CCCCCC1	5	-80	60*	-12	1.8	0.4
CCOC(=O)N1CCN(C(=O)CN(Cc2ccc(Cl)cc2)S(=O)(=O)c2ccc(C)cc2)CC1	26	90*	96*	1	0.1	0
COC(=O)C1=C(O)/C(=C\c2ccc(CNC(=O)C(=O)Nc3ccc(C)cc3)o2)N=C1C	-4	88*	59*	6	0.1	0.4
COc1ccc(C)cc1-n1nnnc1SCC1CCCCO1 (stereo not given)	12	73*	100*	-4	0.3	0
O=C(COC(=O)Cc1cccs1)Nc1ccccc1	-3	29	69*	2	0.7	0.3
CC(C)c1nnc(NC(=O)c2cccnc2)s1	0	8	-7	1	0.9	1.1
Cc1ccc2nc(-c3cccc(NC(=O)c4ccco4)c3)[nH]c2c1	28	91*	91*	-6	0.1	0.1
Cc1cccc2cc(CN(CCN3CCOCC3)C(=O)NCc3ccccc3)c(=O)[nH]c12	1	17	28	16	0.8	0.7
COc1cccc(-c2cc(C(=O)Nc3nc4ccccc4s3)c3ccccc3n2)c1	24	51*	22	8	0.5	0.8
Cc1cccc(C)c1NC(=O)c1sccc1SCC#N	18	5	26	21	0.9	0.7
CCOC(=O)N1CCC(Nc2cc(C)nc3c(-c4ccccc4OC)c(C)nn23)CC1	1	79*	84*	-3	0.2	0.2
CCOc1ccc(NC(=O)CSc2nnc(-c3ccco3)n2C)cc1	4	12	3	-2	0.9	1
CNC(=O)CSCc1cnn(-c2ccccc2)c1-n1cccc1	-3	45	76*	21	0.5	0.2
OC1CCCN(c2c3c(nc4cc(-c5cccc(Cl)c5)nn24)CCC3)C1 (stereo not given)	96*	.	.	22	.	.
O=C(O)CCn1c2c(c3ccccc31)CCCC2	48*	2	-9	2	1	1.1
CSc1ncccc1C(=O)OCc1ccc(COC(=O)c2cccnc2SC)cc1	7	3	5	-1	1	0.9
CCOC(=O)c1cccnc1SCc1cc(=O)n2ccccc2n1	28	35	19	63*	0.7	0.8

Assay outcomes: PubChem BioAssay, several laboratories
